The values that follow come from the supplement of paper PMC11006884.

About 6,500 targets were measured; listed, in parts, are those with a hit and a random draw of the rest. About 2% of all pairs of compound and target were hits. Unmarked numbers belong to inactive results.

Sequence of UniProt Q00653 (Q00653 whole entry): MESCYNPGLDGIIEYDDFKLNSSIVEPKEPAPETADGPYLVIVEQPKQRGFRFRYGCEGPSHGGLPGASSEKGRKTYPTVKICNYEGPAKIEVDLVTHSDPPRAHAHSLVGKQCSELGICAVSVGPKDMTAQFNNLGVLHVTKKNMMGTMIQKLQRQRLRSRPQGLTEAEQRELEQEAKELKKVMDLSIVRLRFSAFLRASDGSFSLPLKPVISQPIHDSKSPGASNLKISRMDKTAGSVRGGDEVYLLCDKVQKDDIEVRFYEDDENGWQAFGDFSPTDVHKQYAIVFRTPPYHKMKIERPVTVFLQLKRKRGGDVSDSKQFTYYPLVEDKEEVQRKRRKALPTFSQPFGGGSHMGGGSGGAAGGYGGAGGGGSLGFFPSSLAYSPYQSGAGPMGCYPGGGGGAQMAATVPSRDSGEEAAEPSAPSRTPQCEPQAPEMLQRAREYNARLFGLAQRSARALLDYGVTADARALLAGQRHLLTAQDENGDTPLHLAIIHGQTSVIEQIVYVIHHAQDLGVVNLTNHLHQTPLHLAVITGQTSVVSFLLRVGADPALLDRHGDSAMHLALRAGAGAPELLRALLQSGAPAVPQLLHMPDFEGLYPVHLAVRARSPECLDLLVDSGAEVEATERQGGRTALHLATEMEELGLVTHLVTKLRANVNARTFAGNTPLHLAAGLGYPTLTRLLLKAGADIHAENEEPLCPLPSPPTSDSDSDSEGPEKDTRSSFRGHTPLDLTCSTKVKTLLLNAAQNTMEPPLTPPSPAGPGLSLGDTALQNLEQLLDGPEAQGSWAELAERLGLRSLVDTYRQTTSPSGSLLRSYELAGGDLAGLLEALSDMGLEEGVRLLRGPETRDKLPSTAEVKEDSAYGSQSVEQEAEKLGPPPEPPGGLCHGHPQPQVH
Sequence of UniProt Q13418 (Q13418 whole entry, looked up): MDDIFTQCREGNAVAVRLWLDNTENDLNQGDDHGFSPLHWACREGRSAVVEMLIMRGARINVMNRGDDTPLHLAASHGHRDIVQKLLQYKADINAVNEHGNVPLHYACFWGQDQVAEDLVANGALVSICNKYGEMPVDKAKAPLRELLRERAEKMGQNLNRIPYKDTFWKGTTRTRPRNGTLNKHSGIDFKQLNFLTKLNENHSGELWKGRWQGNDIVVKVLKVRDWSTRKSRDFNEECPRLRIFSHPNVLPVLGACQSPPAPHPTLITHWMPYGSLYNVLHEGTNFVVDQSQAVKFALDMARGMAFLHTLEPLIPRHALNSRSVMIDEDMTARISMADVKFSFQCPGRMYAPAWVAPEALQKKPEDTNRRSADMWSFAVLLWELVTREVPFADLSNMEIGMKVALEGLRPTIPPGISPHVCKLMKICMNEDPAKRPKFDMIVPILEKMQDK
Sequence of UniProt Q32MZ4 (Q32MZ4 whole entry, looked up): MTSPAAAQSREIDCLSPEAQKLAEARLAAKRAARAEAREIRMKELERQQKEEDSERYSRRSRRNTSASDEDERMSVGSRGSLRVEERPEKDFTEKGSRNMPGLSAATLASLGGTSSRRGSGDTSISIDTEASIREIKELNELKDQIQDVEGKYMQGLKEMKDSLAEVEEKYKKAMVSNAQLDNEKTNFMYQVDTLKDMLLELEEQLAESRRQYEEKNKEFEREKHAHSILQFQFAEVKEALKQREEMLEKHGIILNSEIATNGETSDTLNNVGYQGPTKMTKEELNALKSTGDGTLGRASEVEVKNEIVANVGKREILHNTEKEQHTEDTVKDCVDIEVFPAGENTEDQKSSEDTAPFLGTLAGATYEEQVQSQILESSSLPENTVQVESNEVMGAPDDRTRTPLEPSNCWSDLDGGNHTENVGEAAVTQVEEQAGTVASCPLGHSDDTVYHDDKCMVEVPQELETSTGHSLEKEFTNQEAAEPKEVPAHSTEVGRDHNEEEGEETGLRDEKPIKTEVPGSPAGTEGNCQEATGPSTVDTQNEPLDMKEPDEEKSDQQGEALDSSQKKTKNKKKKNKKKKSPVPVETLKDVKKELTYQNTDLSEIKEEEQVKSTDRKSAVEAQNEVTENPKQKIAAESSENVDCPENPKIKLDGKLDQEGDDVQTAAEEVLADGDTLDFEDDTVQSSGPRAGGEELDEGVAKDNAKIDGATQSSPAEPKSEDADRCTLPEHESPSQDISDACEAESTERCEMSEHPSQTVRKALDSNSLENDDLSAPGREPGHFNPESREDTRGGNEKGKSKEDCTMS
Sequence of UniProt Q06546 (Q06546 whole entry): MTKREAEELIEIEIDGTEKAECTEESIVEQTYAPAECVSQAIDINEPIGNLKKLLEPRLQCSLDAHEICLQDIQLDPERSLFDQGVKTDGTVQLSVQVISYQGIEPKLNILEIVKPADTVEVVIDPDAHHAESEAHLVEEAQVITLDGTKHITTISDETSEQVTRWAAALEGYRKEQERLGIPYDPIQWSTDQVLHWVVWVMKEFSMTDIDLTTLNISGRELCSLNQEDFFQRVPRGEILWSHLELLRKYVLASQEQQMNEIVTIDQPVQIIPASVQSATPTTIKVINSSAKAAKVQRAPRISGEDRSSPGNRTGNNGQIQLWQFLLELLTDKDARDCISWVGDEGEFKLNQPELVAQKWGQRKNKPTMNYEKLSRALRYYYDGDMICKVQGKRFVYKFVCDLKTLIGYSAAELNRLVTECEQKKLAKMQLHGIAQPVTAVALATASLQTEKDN
Sequence of UniProt Q14694 (Q14694 whole entry, looked up): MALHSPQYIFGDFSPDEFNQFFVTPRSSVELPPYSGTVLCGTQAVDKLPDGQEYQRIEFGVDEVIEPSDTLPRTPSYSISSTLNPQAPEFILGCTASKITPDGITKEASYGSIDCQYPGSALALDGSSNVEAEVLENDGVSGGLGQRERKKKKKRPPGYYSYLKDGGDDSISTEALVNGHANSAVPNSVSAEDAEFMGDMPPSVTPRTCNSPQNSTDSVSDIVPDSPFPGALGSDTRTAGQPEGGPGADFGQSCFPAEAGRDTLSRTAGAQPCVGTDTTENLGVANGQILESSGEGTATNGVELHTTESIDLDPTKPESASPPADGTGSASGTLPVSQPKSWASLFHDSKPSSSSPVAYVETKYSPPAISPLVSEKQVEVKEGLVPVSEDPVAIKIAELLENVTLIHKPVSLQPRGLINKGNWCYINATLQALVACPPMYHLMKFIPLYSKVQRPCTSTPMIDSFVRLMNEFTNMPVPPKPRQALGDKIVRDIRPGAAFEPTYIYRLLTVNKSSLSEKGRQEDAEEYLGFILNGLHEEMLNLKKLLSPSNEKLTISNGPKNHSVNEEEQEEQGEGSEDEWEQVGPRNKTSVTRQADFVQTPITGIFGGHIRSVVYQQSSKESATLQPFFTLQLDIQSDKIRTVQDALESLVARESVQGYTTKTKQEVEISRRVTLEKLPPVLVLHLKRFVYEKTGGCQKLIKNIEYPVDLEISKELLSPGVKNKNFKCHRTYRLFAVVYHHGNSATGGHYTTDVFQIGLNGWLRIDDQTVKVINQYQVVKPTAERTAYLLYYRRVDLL
Sequence of UniProt Q12874 (Q12874 whole entry, looked up): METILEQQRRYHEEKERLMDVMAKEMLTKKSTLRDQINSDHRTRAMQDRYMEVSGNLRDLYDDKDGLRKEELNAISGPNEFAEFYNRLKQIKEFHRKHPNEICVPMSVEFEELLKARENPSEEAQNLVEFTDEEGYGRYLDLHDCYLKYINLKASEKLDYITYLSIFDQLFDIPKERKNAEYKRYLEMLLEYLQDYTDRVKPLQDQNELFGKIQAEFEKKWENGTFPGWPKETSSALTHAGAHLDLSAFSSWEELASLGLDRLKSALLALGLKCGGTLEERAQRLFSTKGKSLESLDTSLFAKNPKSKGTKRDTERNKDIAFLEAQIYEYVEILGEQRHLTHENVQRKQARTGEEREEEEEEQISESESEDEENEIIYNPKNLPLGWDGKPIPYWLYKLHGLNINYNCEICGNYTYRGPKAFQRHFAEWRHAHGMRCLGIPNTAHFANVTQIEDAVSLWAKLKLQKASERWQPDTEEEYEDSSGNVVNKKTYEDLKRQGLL
Sequence of UniProt Q2NL82 (Q2NL82 whole entry, looked up): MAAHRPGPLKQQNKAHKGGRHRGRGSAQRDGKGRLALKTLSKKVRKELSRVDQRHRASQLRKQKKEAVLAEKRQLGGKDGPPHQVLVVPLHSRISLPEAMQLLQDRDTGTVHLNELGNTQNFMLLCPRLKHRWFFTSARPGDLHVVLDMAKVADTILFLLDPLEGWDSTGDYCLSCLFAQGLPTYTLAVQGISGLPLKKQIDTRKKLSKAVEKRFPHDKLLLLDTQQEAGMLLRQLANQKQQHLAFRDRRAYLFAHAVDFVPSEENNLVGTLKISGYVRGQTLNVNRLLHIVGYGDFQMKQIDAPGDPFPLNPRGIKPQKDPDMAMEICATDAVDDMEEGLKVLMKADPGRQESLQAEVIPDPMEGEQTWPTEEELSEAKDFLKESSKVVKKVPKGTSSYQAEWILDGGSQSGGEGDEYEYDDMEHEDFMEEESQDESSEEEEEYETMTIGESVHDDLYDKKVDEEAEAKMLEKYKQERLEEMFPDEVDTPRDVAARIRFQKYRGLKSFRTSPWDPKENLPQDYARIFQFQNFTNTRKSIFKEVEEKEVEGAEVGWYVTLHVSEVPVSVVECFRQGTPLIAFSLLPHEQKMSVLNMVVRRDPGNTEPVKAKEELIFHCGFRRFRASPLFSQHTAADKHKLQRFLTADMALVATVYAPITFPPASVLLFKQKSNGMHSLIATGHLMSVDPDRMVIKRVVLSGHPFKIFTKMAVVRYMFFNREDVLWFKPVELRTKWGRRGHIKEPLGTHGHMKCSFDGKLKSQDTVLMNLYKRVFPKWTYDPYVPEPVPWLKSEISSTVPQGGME

Compound in the test: COC(=O)C#Cc1ccccc1 [methyl 3-phenylpropiolate]
Briefly: log2 ratio of iodoacetamide-alkyne labeling of the cysteine site, DMSO over compound (competition); higher = stronger covalent engagement of the cysteine by the compound, active = 1 or more. As to conditions: 500 µM; treatment time 1 h; system: HEK293T cell lysate. The gist of the method: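 HEK293T lysate at 2 mg/mL was treated with vehicle or electrophile (500 µM) for 1 h at ambient temperature, then labelled with iodoacetamide alkyne (1 h), clicked to sCIP-TMT reagents, pooled, digested with trypsin overnight at 37 °C, enriched on streptavidin and eluted with acid. Peptides were analysed by Orbitrap Eclipse LC-MS/MS with FAIMS and quantified in FragPipe, using duplicate channels and three replicates, with cysteines quantified in only one replicate excluded. The log2 competition ratio for each cysteine is the mean control-channel reporter intensity divided by the mean compound-channel reporter intensity.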
In the case of UniProt P55196_C942, the “log2 ratio of iodoacetamide-alkyne labeling” value (from here on “log2 ratio”) is 1.05 (active).
With USP10 C254 (UniProt Q14694), the “log2 ratio” value is 0.49.
Take SPTAN1 C1622 (UniProt Q13813): the “log2 ratio” value is -0.0196.
As for COASY C140 (UniProt Q13057), the figure is 1.16 (active); as for NFKB2 C57 (UniProt Q00653), 1.24 (active).
As to LRRFIP1 C14 (UniProt Q32MZ4), the “log2 ratio” value was 0.0967.
As for TARBP1 C483 (UniProt Q13395), the figure is 1.21 (active); as for GABPA C338 (UniProt Q06546), 0.308; as for SF3A3 C103 (UniProt Q12874), 0.188.
With TSR1 C329 (UniProt Q2NL82), the “log2 ratio” value was 0.425.
For UniProt P60891_C41, the “log2 ratio” value was -0.0365.
Next, ILK C346 (UniProt Q13418): 1.8 (active).
